The text below walks through data of PubChem BioAssay (NCATS).

Test [1] addresses Lysosomal acid glucosylceramidase (Homo sapiens) (UniProt P04062). In words: Glucocerebrosidase-p2 (AID 348; in the data active = potency below about 10 µM; also: potency is read from the fitted curve at half-maximal effect). The settings on record: purified GBA, blue fluorogenic substrate, 40 min. Put shortly: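 Compounds titrated from 0.6 nM upwards against 0.2 nM enzyme in pH 5.9 citric acid/KH2PO4, taurocholate, tween-20; blue fluorogenic substrate 80 uM, 40 min room temperature, stopped and read Ex 365/Em 440 for AC50.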

Test [2] is described as follows: AP1 Signaling Pathway (AID 357).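 Also: ME-180 reporter cells stimulated with EGF at its EC50 level; % is scaled to controls: 0 for no effect and ±100 for the full control effect.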 Conditions: ME-180 AP-1-bla reporter, EGF-induced, beta-lactamase ratio, 5 h; at 7.69 µM (top of the series) unless noted. Put shortly:
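Read-out was the 460nm/530nm emission ratio (excitation 405nm) after CCF4 loading for 2.5 hours at room temperature. Cells carried an AP-1-driven beta-lactamase reporter, were stimulated with EC50 EGF plus compound for 5 hours, and AC50 values came from titrations.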

Test [3] has as its target Cytochrome P450 1A2 (Homo sapiens) (UniProt P05177). The test can be described thus: p450-cyp1a2 (AID 410; calls by dose curve; also: potency is read from the fitted curve at half-maximal effect). Conditions: recombinant CYP1A2, luciferin-ME demethylation, luminescence; series mostly up to 11.4 µM. Put shortly: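 Human CYP1A2 (20nM) demethylated Luciferin-ME at its Km (100uM) in 100mM KPO4. After 10 min compound preincubation, NADPH regeneration ran the reaction 60 min at room temperature. Luciferin was read by luminescence, normalized to 57 uM furafylline.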

The nature of test [4]: NFAT Signaling Pathway (AID 444).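 Also: carbachol stimulus at about its EC50 of 1 µM final; % is scaled to controls: 0 for no effect and ±100 for the full control effect.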 The settings on record: Jurkat NFAT-bla M1, carbachol, beta-lactamase ratio, 5 h; at 7.69 µM (top of the series) unless noted. Put shortly:
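Jurkat cells carrying an NFAT-driven β-lactamase reporter and co-transfected muscarinic M1 receptor were treated with compound plus carbachol (1 uM final, an EC50 level) for 5 h at 37 °C. CCF4 loading followed for 1 h at RT; 460/530 nm ratio gave %activity.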

A short description of test [5]: Stat Signaling Pathway (AID 446).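 Also: ME-180 cervical cancer cells given 40 pM IL-6 alongside compound; SIE-controlled beta-lactamase reporter measured as 460/530 nm FRET emission ratio; % is scaled to controls: 0 for no effect and ±100 for the full control effect.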 Conditions: ME-180 SIE beta-lactamase reporter, IL-6 stimulated, 5 h; at 7.69 µM (top of the series) unless noted. Put shortly: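 Reporter line: ME-180 cervical carcinoma, SIE-beta-lactamase. Treatment: compound with 40 pM IL-6, 5 hrs, 37 C, in low-serum OPTI-MEM with 10 mM HEPES pH 7.3. Detection: 460/530 nm fluorescence.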
The target of test [6] is Glucocorticoid receptor (Homo sapiens) (UniProt P04150). In words: GR-GFP Redistribution (AID 450;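 active = compounds whose dose series gives a full or clear partial fitted curve of increased nuclear translocation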; also: potency is read from the fitted curve at half-maximal effect). The settings on record: U2OS GR-GFP nuclear translocation, laser cytometry, 2 h.
Chain of Glucocorticoid receptor (Homo sapiens) (P04150 whole entry, looked up, the tested form may be a part): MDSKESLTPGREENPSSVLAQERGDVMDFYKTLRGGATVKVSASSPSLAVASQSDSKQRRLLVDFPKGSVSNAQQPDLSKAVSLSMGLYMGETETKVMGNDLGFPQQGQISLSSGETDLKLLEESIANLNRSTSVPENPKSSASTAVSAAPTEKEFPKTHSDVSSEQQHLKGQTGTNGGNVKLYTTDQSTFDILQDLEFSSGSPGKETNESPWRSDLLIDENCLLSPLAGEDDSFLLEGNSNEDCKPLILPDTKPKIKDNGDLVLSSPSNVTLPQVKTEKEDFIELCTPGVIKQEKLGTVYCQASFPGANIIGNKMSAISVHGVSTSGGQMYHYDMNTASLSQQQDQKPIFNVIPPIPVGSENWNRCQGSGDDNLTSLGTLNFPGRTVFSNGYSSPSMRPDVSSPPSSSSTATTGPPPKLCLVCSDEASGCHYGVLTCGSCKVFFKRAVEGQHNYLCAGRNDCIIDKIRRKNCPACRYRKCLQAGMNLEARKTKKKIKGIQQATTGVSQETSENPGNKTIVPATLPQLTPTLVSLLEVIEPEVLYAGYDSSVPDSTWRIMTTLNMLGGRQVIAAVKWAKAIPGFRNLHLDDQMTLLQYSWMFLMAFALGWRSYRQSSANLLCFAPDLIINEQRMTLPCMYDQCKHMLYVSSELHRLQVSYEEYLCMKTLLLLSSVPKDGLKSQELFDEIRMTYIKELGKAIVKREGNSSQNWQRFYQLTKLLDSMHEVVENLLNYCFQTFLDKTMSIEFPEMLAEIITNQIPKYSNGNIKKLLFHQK
Test [7] has the same target. The test can be described thus: GR-EFC Redistribution (AID 451; calls by dose curve; also: potency is read from the fitted curve at half-maximal effect). The settings on record: CHO-K1 GR-EFC translocation, beta-gal luminescence, 2 h. Put shortly: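 CHO-K1 cells stably expressing nuclear-localized β-gal enzyme acceptor and GR fused C-terminally to the enzyme donor fragment; ligand-driven nuclear translocation restores β-gal by complementation. Compounds titrated up to 46 uM final, 2 h at 37 °C; luminescence read.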

For test [8], the target named is Mitogen-activated protein kinase 10 (Mus musculus) (UniProt Q61831). The test can be described thus: JNK3 AlphaScreen Assay (AID 530).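 Also: kinase came from lysate of stimulated human HepG2 cells; signal reports phosphorylation of biotinylated GST-cJun 1-79 at Ser73 with 10 µM ATP; % is scaled to controls: 0 for no effect and ±100 for the full control effect.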 The settings on record: JNK3 lysate, c-Jun phosphorylation; series mostly up to 11.4 µM. Put shortly:
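JNK3 came from HepG2 lysates pre-activated with IL-1beta and TNF-alpha and phosphorylated biotinylated GST-cJun (1-79) at 10 uM ATP, pH 7.6, room temperature. Compounds were titrated. AlphaScreen signal used anti-phospho-cJun (Ser73) antibody.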
A general note: Bead proximity is the source of the signal in Alpha formats.

For test [9], the target named is 3',5'-cyclic-AMP phosphodiesterase 4B (Homo sapiens) (UniProt Q07343). In words: qHTS Assay for Inhibitors of PDE-IV (AID 607; active = well fitted activation curve with a large enough effect in the main read-out, with a control signal flat, not every such curve was filed as active; also: % of control where 0% means no effect). The settings on record: HEK293 ACTOne CNG channel cells, membrane potential fluorescence; series mostly up to 22.9 µM. Put shortly: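 Cell-based read-out of cAMP via a modified cyclic nucleotide-gated channel and membrane potential dye (535/590 nm) in HEK293 cells expressing PDE4 endogenously. Compounds tested up to 22.9 uM final; 100 uM RO 20-1724 reference.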
Chain of 3',5'-cyclic-AMP phosphodiesterase 4B (Homo sapiens) (Q07343 whole entry, looked up): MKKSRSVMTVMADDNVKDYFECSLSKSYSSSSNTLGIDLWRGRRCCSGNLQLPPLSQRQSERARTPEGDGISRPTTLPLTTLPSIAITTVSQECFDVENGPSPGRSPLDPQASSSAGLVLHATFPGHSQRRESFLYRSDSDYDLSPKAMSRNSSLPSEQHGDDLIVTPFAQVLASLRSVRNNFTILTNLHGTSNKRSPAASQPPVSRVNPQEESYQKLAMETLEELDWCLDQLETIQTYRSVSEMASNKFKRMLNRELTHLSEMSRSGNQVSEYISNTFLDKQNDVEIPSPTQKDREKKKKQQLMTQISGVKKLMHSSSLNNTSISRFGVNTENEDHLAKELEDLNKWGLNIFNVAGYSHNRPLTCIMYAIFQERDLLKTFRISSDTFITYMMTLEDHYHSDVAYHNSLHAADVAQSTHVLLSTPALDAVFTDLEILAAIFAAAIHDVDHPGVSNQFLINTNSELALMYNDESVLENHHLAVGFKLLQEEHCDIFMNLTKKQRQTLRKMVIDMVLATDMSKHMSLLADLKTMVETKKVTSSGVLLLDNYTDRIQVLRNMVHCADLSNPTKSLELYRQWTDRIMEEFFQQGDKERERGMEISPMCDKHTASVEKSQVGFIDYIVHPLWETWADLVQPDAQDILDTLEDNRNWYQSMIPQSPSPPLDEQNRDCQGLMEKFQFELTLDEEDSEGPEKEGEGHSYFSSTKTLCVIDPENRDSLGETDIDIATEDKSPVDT

Test [10] can be described thus: qHTS Assay for Identification of Small Molecule Agonists for Hypoxia Response Element Signaling Pathway (AID 914; active = well fitted activation curve with a large enough effect in the signal ratio, with a control signal flat, not every such curve was filed as active; the % refers to the signal ratio; also: % of control where 0% means no effect). The settings on record: ME-180 (cervical carcinoma) HRE-bla reporter, beta-lactamase ratio, CoCl2, 17 h; activation: stronger effect = higher value. Put shortly:
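Cells were plated overnight, pin-dosed with compound in a titration series, co-stimulated with EC50 CoCl2 and incubated 17 hours at 37 degrees Celsius. CCF4 substrate was then loaded, and AC50 values came from the 460nm/530nm ratio.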

Test [11] has as its target Cytochrome P450 2C19 (Homo sapiens) (UniProt P33261). In words: qHTS Assay for Inhibitors and Substrates of Cytochrome P450 2C19 (AID 899; active = well fitted inhibition curve with a large enough effect; also: nearly all actives have a fitted effect of over 60% in size; also: potency is read from the fitted curve at half-maximal effect). Conditions: recombinant CYP2C19, luciferin-H EGE luminescence; series mostly up to 11.4 µM. Put shortly: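 Human CYP2C19 (5nM) with Luciferin-H EGE at 10uM (its KM) in 50mM KPO4 was preincubated with compound for 10 min at 37C. NADPH regeneration started a 60 min 37C reaction. Luciferin was read by luminescence, normalized to 57uM ketoconazole.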
(In general: In qHTS, concentration-response curves come from the screen itself.)

Each structure is given as a SMILES string. Unmarked numbers belong to inactive results. Inconclusive results are not listed. The source made the active and inactive calls. Unless noted, calls follow the shape of the dose curve; as a rule, active = well fitted curve in either direction with a large enough effect (not every such curve was filed as active); inconclusive = small, poorly fitted or top-dose-only effect, or another doubt; inactive = flat fitted curve, though single readings scatter. Where only a bound is given, the exact number is not on record here.

Chain of Cytochrome P450 2C19 (Homo sapiens) (P33261 whole entry, looked up): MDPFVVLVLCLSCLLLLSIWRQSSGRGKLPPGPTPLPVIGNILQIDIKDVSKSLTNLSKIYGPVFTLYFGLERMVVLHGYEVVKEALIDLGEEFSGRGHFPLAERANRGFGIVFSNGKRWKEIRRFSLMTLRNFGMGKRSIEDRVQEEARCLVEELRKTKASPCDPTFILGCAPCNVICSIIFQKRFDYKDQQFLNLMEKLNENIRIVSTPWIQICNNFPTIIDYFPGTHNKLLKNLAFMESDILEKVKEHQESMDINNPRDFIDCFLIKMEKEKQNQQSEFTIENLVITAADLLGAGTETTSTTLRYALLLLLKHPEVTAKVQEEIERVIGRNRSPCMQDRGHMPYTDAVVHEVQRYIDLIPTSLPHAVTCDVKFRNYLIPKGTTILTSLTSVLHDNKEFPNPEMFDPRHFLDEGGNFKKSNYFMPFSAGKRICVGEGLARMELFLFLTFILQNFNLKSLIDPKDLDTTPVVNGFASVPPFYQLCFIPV
Chain of Lysosomal acid glucosylceramidase (Homo sapiens) (P04062 whole entry, looked up): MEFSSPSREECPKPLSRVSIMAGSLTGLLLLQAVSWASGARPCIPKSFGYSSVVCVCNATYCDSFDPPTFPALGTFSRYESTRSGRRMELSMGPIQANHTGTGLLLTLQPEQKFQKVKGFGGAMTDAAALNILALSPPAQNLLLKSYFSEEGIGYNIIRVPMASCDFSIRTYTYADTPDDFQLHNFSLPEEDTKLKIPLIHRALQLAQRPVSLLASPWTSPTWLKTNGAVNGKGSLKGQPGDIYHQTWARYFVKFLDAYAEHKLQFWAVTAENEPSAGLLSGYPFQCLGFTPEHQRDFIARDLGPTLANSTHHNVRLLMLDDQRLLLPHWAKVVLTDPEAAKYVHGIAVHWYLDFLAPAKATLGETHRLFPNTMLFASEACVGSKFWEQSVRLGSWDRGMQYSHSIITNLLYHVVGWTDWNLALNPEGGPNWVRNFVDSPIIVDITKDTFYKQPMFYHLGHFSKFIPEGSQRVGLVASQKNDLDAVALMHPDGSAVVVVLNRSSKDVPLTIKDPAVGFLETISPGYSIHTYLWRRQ
Chain of Cytochrome P450 1A2 (Homo sapiens) (P05177 whole entry, looked up): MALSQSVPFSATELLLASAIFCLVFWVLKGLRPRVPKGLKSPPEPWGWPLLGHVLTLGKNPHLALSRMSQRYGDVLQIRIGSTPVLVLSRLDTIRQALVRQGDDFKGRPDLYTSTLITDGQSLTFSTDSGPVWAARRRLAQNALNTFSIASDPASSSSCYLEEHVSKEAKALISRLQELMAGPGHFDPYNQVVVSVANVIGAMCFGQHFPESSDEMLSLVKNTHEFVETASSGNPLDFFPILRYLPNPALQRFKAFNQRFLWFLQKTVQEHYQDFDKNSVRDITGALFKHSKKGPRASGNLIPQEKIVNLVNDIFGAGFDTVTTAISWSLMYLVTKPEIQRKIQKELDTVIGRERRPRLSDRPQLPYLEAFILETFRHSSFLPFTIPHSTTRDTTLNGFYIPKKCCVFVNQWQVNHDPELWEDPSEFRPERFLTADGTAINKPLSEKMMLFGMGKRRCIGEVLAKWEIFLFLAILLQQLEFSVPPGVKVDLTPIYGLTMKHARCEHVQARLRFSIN

For `C[C@@](N)(/C=C\c1ccccc1)C(=O)O`, the Potency in [1] is more than 11.4 µM; in test [6], more than 46 µM; in [7] it was more than 9.22 µM. In addition, the activity change, negative = inhibition in test [2] is -1.95%; in [4] it was 12%. Also, the Potency result in test [3], in [8] and in [9] was “inactive” in each case. Further, in test [5], the activity, negative = inhibition is -3.44%. The activation in test [10] is -2.86%.
Regarding `CC1=N[C@@](C)(COC(=O)[C@]2(C)N[C@](C)(CO)CO2)COC1=O`, the Potency was more than 11.4 µM in test [1], more than 46 µM in test [6] and more than 9.22 µM in test [7]. Also, the activity change, negative = inhibition was 0.84% in [2], 6.9% [at 2.29 µM] in [3] and 9.08% in test [4]. Besides, the activity, negative = inhibition in test [5] was 6.3%. For the same molecule, the Potency result in test [8] and in [9] was “inactive” in each case. In addition, in test [10], the activation was 5.98%.
With `CC(C)(C)c1ccc(OCC(=O)O)c(Cl)c1`, the Potency in [1] is more than 11.4 µM; in [6] it was more than 46 µM; in test [7], more than 9.22 µM. In addition, the activity change, negative = inhibition in test [2] is -2.54%; in test [4] it was 10.5%. In addition, the Potency result in test [3], in test [8], in test [9] and in test [11] was “inactive” in each case. Besides, in test [5], the activity, negative = inhibition was -5.16%.
In the case of `C=C1CCO[C@@]2([C@H](O)[C@@](C)(O)CO)NC(=O)[C@]1(O)NC2=O`, the results for the Potency in [1], in test [6] and in test [7] were more than 11.4 µM, more than 46 µM and more than 9.22 µM, respectively. Besides, the activity change, negative = inhibition was 5.8% in test [2], -4% [at 2.29 µM] in test [3] and -4.59% in test [4]. The activity, negative = inhibition in [5] was 2.56%. Besides, the Potency entry in [8], in test [9] and in [11] was “inactive” each time.
As for `OCCCNCc1ccccn1`, the Potency in test [1] is more than 11.4 µM; in test [6], more than 46 µM; in [7], more than 9.22 µM. The results for the activity change, negative = inhibition in [2], in test [3] and in [4] were -3.7%, -20% [at 2.29 µM] and 5.11%, respectively. The activity, negative = inhibition in test [5] was 5.98%. For the same molecule, the Potency result in test [8] and in [9] was “inactive” throughout. In addition, the activation in test [10] was 12.2%.
With `N[C@@H](Cc1c[nH]c2ccc([N+](=O)[O-])cc12)C(=O)O`, the Potency in test [1] is more than 11.4 µM; in [6], more than 46 µM; in test [7] it was more than 9.22 µM. The results for the activity change, negative = inhibition in [2] and in test [4] were -1.05% and -4.18%, respectively. In addition, the Potency result in test [3], in [8] and in test [9] was “inactive” throughout. In addition, the activity, negative = inhibition in test [5] was 3.4%. Also, the activation in test [10] is -2.55%.
With `Cc1cc(C2(c3cc(C)c(O)c(C(=O)O)c3)OS(=O)(=O)c3ccccc32)cc(C(=O)O)c1O`, the values for the Potency in [1], in [6] and in test [7] were more than 11.4 µM, more than 46 µM and more than 9.22 µM, respectively. For the same molecule, the values for the activity change, negative = inhibition in test [2] and in test [4] were -7.31% and -1.56%, respectively. Also, the Potency entry in [3], in [8] and in test [9] was “inactive” in each case. Also, the activity, negative = inhibition in test [5] is 2.58%. In addition, the activation in [10] is -3.84%.
On to `Cn1c(=O)c2c(nc(N/N=C\c3ccccc3C(=O)O)n2C)n(C)c1=O`, for which the Potency in test [1] is more than 11.4 µM; in test [6], more than 46 µM; in test [7], more than 9.22 µM. Besides, the activity change, negative = inhibition in [2] is -10.8%; in test [4] it was 5.57%. In addition, the Potency entry in [3], in test [8], in [9] and in test [11] was “inactive” in each case. Moreover, the activity, negative = inhibition in [5] is 3.2%.
With `O=C(NCCO)c1ccc(Cl)cc1`, the Potency is more than 11.4 µM in test [1], 3.98 µM (active) in test [3], more than 46 µM in test [6] and more than 9.22 µM in [7]. For the same molecule, the activity change, negative = inhibition in test [2] is -0.923%; in [4], 9.91%. The activity, negative = inhibition in [5] is 15.2%. Also, the Potency entry in [8] and in [9] was “inactive” throughout. Further, the activation in [10] was 9.98%.
In the case of `NCC[C@H](N)C(=O)O`, the Potency in [1] was more than 11.4 µM; in test [6] it was more than 46 µM; in test [7], more than 9.22 µM. Also, the activity change, negative = inhibition in test [2] was -2.63%; in test [3], -8.9% [at 2.29 µM]; in test [4] it was 8.74%. Besides, in test [5], the activity, negative = inhibition was -3.44%. In addition, the Potency entry in test [8] and in test [9] was “inactive” each time. The activation in test [10] was -6.29%.
With `CC(=O)OC(C)(C)N=Nc1ccc(Br)cc1`, the Potency was more than 11.4 µM in test [1]; 3.16 µM (active) in test [3]; more than 46 µM in test [6]; more than 9.22 µM in [7]; 1.26 µM (active) in test [11]. The activity change, negative = inhibition was -5.95% in [2] and 14.8% in test [4]. Further, the activity, negative = inhibition in [5] is 2.84%. Moreover, the Potency result in test [8] and in test [9] was “inactive” throughout.
On to `Nc1nc(-c2cccc([N+](=O)[O-])c2)cc(-c2cc(-c3cccc([N+](=O)[O-])c3)nc(N)n2)n1`, for which the Potency in [1] was more than 11.4 µM; in test [6], more than 46 µM; in test [7], more than 9.22 µM. Also, the activity change, negative = inhibition was -0.341% in test [2], 0.3% [at 2.29 µM] in [3] and 6.8% in [4]. Moreover, the activity, negative = inhibition in test [5] is 3.52%. In addition, the Potency result in [8] and in test [9] was “inactive” throughout. Also, the activation in [10] is 18.2%.
`O=C1CCC(c2ccccc2)=NN1c1nc2ccccc2s1`: the Potency in test [1] is more than 11.4 µM; in test [3], 0.398 µM (active); in test [6], more than 46 µM; in test [7] it was more than 9.22 µM. The activity change, negative = inhibition in test [2] is -11.1%; in test [4], -3.68%. Further, the activity, negative = inhibition in test [5] was -10.7%. Also, the Potency result in test [8] and in test [9] was “inactive” throughout. The activation in [10] is -16.7%.
Regarding `COc1ccc2nc(NCN3C(=O)c4ccccc4C3=O)sc2c1`, the Potency in test [1] was more than 11.4 µM; in [3], 3.98 µM (active); in test [6], more than 46 µM; in test [7], more than 9.22 µM; in test [11], 2.51 µM (active). In addition, the activity change, negative = inhibition in [2] was 2.48%; in [4] it was -16%. Besides, the activity, negative = inhibition in test [5] was 10.9%. The Potency entry in test [8] and in test [9] was “inactive” throughout.
